Shiga toxin inh: inhibitors of Shiga toxin in Vero cells. hit rate 9.2% among 290,000. Vero cells, Shiga toxin protein synthesis inhibition reporter. AID 2315. inhibition, % at 38.7 µM; in the data active = inhibition mostly above about 28%, no sharp cut-off; inactive = mostly below about 43%; also: 0% is about no effect
HCV inhibitor: inhibitors of hepatitis C virus infection | hit rate 3.4% among 340,000 | Potency, µM (top dose mostly 41.8 µM), without a hit: at the highest dose activity change, negative = inhibition, actives largely listed as inhibitors | Huh7.5.1 HCVcc-Cre infection, luciferase reporter, 44 h; also: potency is read from the fitted curve at half-maximal effect; % is scaled to controls: 0 for no effect and ±100 for the full control effect
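A cell-based infection assay in which seeded cells (1,000 per well) receive test compound after 4 h, are inoculated with HCVcc-Cre at approximately 0.5 moi, and are incubated 44 h before luminescence detection.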
CHX counter: counter-screen hit for Shiga toxin inhibitors, cycloheximide | cell reporter, cycloheximide protein synthesis inhibition counterscreen | max response, % | hit rate 12% among 300,000 | AID 2314; in the data active = max response mostly above about 13%, no sharp cut-off; inactive = mostly below about 14%; also: read at 38.3 µM for the half of the compounds with a filed dose; 0% is about no effect
Pf growth 96h: inhibits malaria parasite growth, 96 h. hit rate 6.9% among 320,000. Potency, µM (titrated, usually from 28.7 µM), without a hit: at the highest dose activity change, negative = inhibition, actives largely listed as inhibitors. P. falciparum luciferase reporter growth, 96 h; also: potency is read from the fitted curve at half-maximal effect; % is scaled to controls: 0 for no effect and ±100 for the full control effect
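P. falciparum expressing integrated firefly luciferase grown in erythrocytes (2% hematocrit, 0.05% parasitemia final) with compounds for 96 hours at 37 C, 5% CO2. Growth inhibition read as loss of luminescence after adding luciferase detection reagent.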
Pf growth 48h: P. falciparum growth inhibition at 48 hours (one generation) | hit rate 5.9% among 310,000 | Potency, µM (highest dose often 28.7 µM), for the others: at the highest dose activity change, negative = inhibition, actives largely listed as inhibitors | P. falciparum luciferase growth in erythrocytes, 48 h; also: potency is read from the fitted curve at half-maximal effect; % is scaled to controls: 0 for no effect and ±100 for the full control effect
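Read-out is firefly luciferase luminescence from an integrated reporter in P. falciparum, so falling signal marks reduced parasite growth. Infected erythrocytes were at 2% hematocrit and 0.1% parasitemia (final) in Albumax-supplemented RPMI 1640.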
AMA1-RON2 inh: AMA1-RON2 (P. falciparum) interaction inhibition. hit rate 0.2% among 360,000. AID 720542. Potency, µM (highest dose often 58.2 µM), for the others: at the top dose activity change, negative = inhibition, usual class: inhibitors. AlphaScreen AMA1-biotinylated RON2 peptide binding;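 also: potency is read from the fitted curve at half-maximal effect; 0% = vehicle wells and -100% = peptide control; nearly all actives have a fitted effect of over 45% in size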
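AMA1 (3D7) with his tag at 25 nM final met compounds first, then biotinylated RON2 peptide at 25 nM; detection used donor plus acceptor beads, 10 µg/mL apiece, read by AlphaScreen after 30 min at room temperature.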
* hit, by the source's call; i = inactive; ? = inconclusive; . = no result given; [ ] = remark or other dose. Rows were chosen to be rich in hits. Some 21% of all compounds tested hit in one or more screens of this group. Unless noted, calls follow the shape of the dose curve; as a rule, active = well fitted curve in the direction sought with a large enough effect; inconclusive = small, poorly fitted or top-dose-only effect, or another doubt; inactive = no such curve, though single readings can be large; an effect the other way counts as inactive or inconclusive.

SMILES	Shiga toxin inh	HCV inhibitor	CHX counter	Pf growth 96h	Pf growth 48h	AMA1-RON2 inh
FC(F)Oc1ccc(NC(=S)Nn2cnnc2)cc1	-5	5µM*	0	0%	-17%	14%
COc1ccc(OC)c(C(=O)CSc2nnnn2C)c1	18	-1%	4	31%	7%	-3%
COc1cccc(CNC(=O)Cc2csc(NC(=O)Nc3ccccc3OC)n2)c1	.	5.6µM*	.	?	?	1%
C[C@@H]1CN([C@H](C)CO)C(=O)CCCn2nncc2CO[C@H]1CN(C)S(=O)(=O)c1ccccc1F	.	.	.	.	.	6%
CC(C)C[C@]1(c2ccccc2)ON(c2ccccc2C(F)(F)F)C1=O	.	7%	.	?	9.3µM*	27%
N#Cc1cc2c([nH]c1=O)CCCC2	1	-1%	-5	-1%	-7%	12%
CC(=O)C12CCCCC1CC1C3CC(C)C4(O)CC(=O)CCC4(C)C3CCC12C (centres undefined)	-17	-13%	-3	9.3µM*	0%	-1%
O=C1CC2C(CC(OC(=O)c3ccc(-c4ccccc4)cc3)C2CO)O1 (centres undefined)	49*	1%	30*	.	132%	12%
Cc1ccc(O)c(C2=NCCNC(C(F)(F)F)=C2)c1	2	-28%	-4	?	.	6%
COc1ccc(C(CNC(=O)c2cccc(S(=O)(=O)Nc3ccc(F)cc3)c2)N(C)C)cc1 (centres undefined)	.	?	.	9.3µM*	12µM*	14%
CN(C(=O)COC(=O)CNC(=O)c1ccc(C(C)(C)C)cc1)c1c(N)n(Cc2ccccc2)c(=O)[nH]c1=O	.	-6%	.	4%	11%	-6%
COc1ccc2cnn(-c3ccc(C)cc3)c(=O)c2c1OC	153*	-15%	102*	40%	.	-7%
Cc1ccc(-c2cc(C(=O)NCC3CCCO3)no2)cc1 (centres undefined)	49*	2%	48*	13%	222%	23%
COc1cccc(/C=N/NC(=O)CN(C)S(=O)(=O)c2ccccc2)c1OC	.	3%	.	-5%	26%	-3%
O=C(O)CCCn1cc(NC(=O)COc2ccccc2)cn1	-3	6%	-1	39%	-7%	-2%
S=C(N/N=C/c1ccc(Cl)c(Cl)c1)Nc1ccccc1Cl	30	?	23*	72%[5.75 µM]	-2%	83%
CCCCCc1ccc(OCCCC[n+]2cccc(C)c2)c(CCCCC)c1	-9	?	-3	-19%	-9%	-23%
COC(CNC(=O)CCc1c(C)nc2c(c(C)nn2-c2ccc(C)cc2)c1C)OC	-7	?	-2	13%	2.6µM*	-8%
COc1cccc(NC(=O)NNC(=O)CCc2ccc(O)c(O)c2)c1	-2	13%	1	-1%	-11%	-27%
Cc1ccc(C)c(Cn2c(C)nc3c(sc(=S)n3-c3ccccc3)c2=O)c1	-8	20%	5	-14%	-2%	-11%
COc1ccccc1NC(=O)c1cccs1	26	?	14	.	48%	-8%
COc1ccc2[nH]c(=O)c(-c3noc(-c4ccccc4)n3)cc2c1	106*	-8%	66*	?	?	-11%
Cc1ccc(Nc2nc(COC(=O)COc3ccc(C=O)cc3)cs2)cc1	69*	23%	25*	103%	107%	-23%
Cn1ccnc1SCc1cc(=O)[nH]c2ccccc12	19	11%	17*	-7%	20%	-2%
CC(=NNC(=S)N1CCN(c2ccccn2)CC1)c1nccs1	.	1.3µM*	.	.	.	-60%
SMILES	Shiga toxin inh	HCV inhibitor	CHX counter	Pf growth 96h	Pf growth 48h	AMA1-RON2 inh
COc1ccc(C(=O)NC2CCCCCCC2)cc1OC	.	-15%	.	.	.	2%
COc1ccc(NC(=O)COc2cccc(C(F)(F)F)c2)cn1	.	19%	.	0%	?	-1%
O=C(Nc1ccccc1)OCCOc1ccc(Cl)cc1Cl	.	-14%	.	.	.	44%
O=C(NCc1ccccc1Cl)C1CCCN(c2nc3ccsc3c(=O)s2)C1 (centres undefined)	-10	.	-1	i	256%	.
Cc1cccc2c1N(CCCOc1ccccc1)C(=O)C2=O	1	-19%	-3	-22%	-5%	-27%
O=C(Nc1nc2c(s1)CCCC2)c1cc(-c2ccc3c(c2)OCO3)nc2ccccc12	39	?	26*	0%	24%	.
COc1ccc(S(=O)(=O)NCc2ccc(C(=O)N3CCN(Cc4ccccc4)CC3)cc2)cc1	4	32µM*	10	29%	-2%	0%
CCN(CC(=O)NCc1cccs1)C(=O)c1ccc(S(=O)(=O)Nc2ccccc2Cl)cc1	.	8%	.	-19%	?	15%
O=C(Nc1cccnc1)C12CC3CC(CC(C3)C1)C2	23	21%	-1	23%	-25%	13%
C=CCOCCN(C)C1=NS(=O)(=O)c2cc([N+](=O)[O-])ccc21	-9	?	-3	-27%	?	3%
C#Cc1ccc(NC(=O)C2(C)CCN2C(=O)Cc2ccc(C(C)C)cc2)cc1 (centres undefined)	.	.	.	.	.	1%
Cc1ccc(CNc2ccc3c(c2)OCO3)c(C)c1	91*	.	44*	.	?	.
COc1cc(/C=N/Nc2nc(=O)[nH]nc2C)cc([N+](=O)[O-])c1O	57*	0%	25*	0.66µM*	1.2µM*	91%
O=c1[nH]c(/C=C\c2cccc(F)c2)nc(O)c1[N+](=O)[O-]	.	0%	-2	?	?	-10%
CCC1CCCCN1Cc1c(O)ccc2c(=O)c(-c3ccccc3OC)coc12 (centres undefined)	.	-3%	.	.	.	-2%
O=C(c1cccs1)N1CCC(c2nc3c(nnn3Cc3cccc(Cl)c3)c(=O)[nH]2)CC1	-8	22%	-1	13%	4.7µM*	-6%
CCCC(=O)Nc1ccc(-c2nc3cc(C)ccc3o2)cc1	70*	11µM*	31*	.	57%	-19%
CCNC(=O)C1(C)CCN(C(=O)c2cccc3ccccc23)C1 (centres undefined)	.	.	.	.	.	9%
COc1ccccc1NC(=O)CNc1ccc(F)c(Cl)c1	-3	11%	0	15µM*	?	-7%
Cn1c(=O)[nH]c(=O)c2c1nc(N1CCCCCC1)n2CCCSc1nc2ccccc2o1	-6	7%	-3	19%	12µM*	-9%
